Laboratory results: the supplement of paper PMC10498489
Out of some 2,300 compounds screened, about 330 (14%) showed activity.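 Rule for the calls: active = median modified Z-score above 1.96; inactive = 1.96 or below.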 Not all results are given here.

test system: HepG2 Srxn1-GFP reporter cells (+30 nM CDDO-Me); experiment: Srxn1-GFP intensity median modified Z-score relative to plate median; higher = stronger NRF2 / oxidative stress reporter activation, active = hit call of the paper; settings: 10 µM; exposure time: 24h
Procedure, shortened: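 Values give the median, over replicates, of the modified Z-score of GFP intensity on each plate. HepG2 Srxn1-GFP BAC reporter cells were co-treated for 24 h with an NRF2 activator at 30 nM and compound at 10 μM (≤0.1% DMSO) in three replicate plates, then analysed per cell for cytoplasmic GFP on confocal images with at least 100 cells. Scaling used 1.4826 × median absolute deviation.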

Compound	Srxn1-GFP intensity median modified Z-score
CC(=O)OCC(=O)[C@@]1(O)CCC2C3CC=C4CC(=O)C=C[C@]4(C)[C@@]3(Cl)[C@@H](Cl)C[C@@]21C (some centres undefined) [euspeclibcmpd1222]	-0.43 (inactive)
CC1(C)C(=O)C2C[C@@]3(O)C4=CC(=O)O[C@@H](c5ccoc5)[C@]4(C)CCC3[C@](C)(C2=O)[C@H]1CC(=O)O (stereo partly drawn) [euspeclibcmpd1558]	-0.051 (inactive)
CCOc1ccc2[nH]c3cc(N)ccc3c(=N)c2c1 [euspeclibcmpd1203]	63.5 (active)
C[C@H]1[C@H](C)CC[C@]2(C(=O)O)CC[C@]3(C)C(=CCC4[C@@]5(C)C[C@@H](O)[C@H](O)[C@@](C)(CO)C5[C@H](O)C[C@]43C)[C@H]12 (stereo partly drawn) [euspeclibcmpd1692]	-0.252 (inactive)
CC(C)(CNC(=O)c1cccc(S(=O)(=O)N2CCNC(=O)C2)c1)N1CCOCC1	0.976 (inactive)
O=C(c1ccc(COc2ccc(Cl)cc2)cc1)N1CCN(Cc2ccc3c(c2)OCO3)CC1	1.17 (inactive)
CN[C@@H]1[C@H](O)[C@H](NC)[C@H]2O[C@@]3(O)C(=O)C[C@@H](C)O[C@H]3O[C@@H]2[C@H]1O [euspeclibcmpd268]	-0.125 (inactive)
CCC(=O)O[C@]1(C(=O)SCF)[C@H](C)CC2C3CC(F)=C4CC(=O)C=C[C@]4(C)C3(F)[C@@H](O)C[C@@]21C (some centres undefined) [euspeclibcmpd975]	-0.942 (inactive)
O=C1OCCN1/N=C/c1ccc([N+](=O)[O-])o1 [euspeclibcmpd134]	2.95 (active)
NC(=O)C(c1ccccc1)(c1ccccc1)C1CCN(CCc2ccc3c(c2)CCO3)C1 (stereo not drawn) [euspeclibcmpd914]	-0.0168 (inactive)
C[C@H](CCC(=O)NCC(=O)O)[C@H]1CCC2C3C(C[C@H](O)[C@@]21C)[C@@]1(C)CC[C@@H](O)CC1C[C@H]3O (some centres undefined) [euspeclibcmpd1671]	-0.257 (inactive)
CC(=O)NC(CS)C(=O)O (centres undefined) [euspeclibcmpd14]	-0.532 (inactive)
O=c1ccc2ccccc2o1 [euspeclibcmpd1076]	-0.351 (inactive)
CC(C)=CCc1c2c(c3occ(-c4ccc(O)cc4)c(=O)c3c1O)C=CC(C)(C)O2 [euspeclibcmpd1709]	1.14 (inactive)
CC(C)[N+](C)(CCOC(=O)C1c2ccccc2Oc2ccccc21)C(C)C [euspeclibcmpd254]	0.13 (inactive)
CC(=O)NC(CC(C)C)C(=O)O (stereo not drawn) [euspeclibcmpd1070]	-0.124 (inactive)
CC1C2C(CC3C4CC[C@H]5C[C@@H](O)CC[C@]5(C)C4CC(=O)[C@@]32C)O[C@]12CC[C@@H](C)CO2 (some centres undefined) [euspeclibcmpd1427]	-0.425 (inactive)
N=C(N)NC(=O)c1nc(Cl)c(=N)[nH]c1N [euspeclibcmpd18]	1.07 (inactive)
O=P(O)(O)C(O)(Cc1cccnc1)P(=O)(O)O [euspeclibcmpd2383]	-0.244 (inactive)
COC1CC2CCC(C)C(O)(O2)C(=O)C(=O)N2CCCCC2C(=O)OC(C(C)CC2CCC(O)C(OC)C2)CC(=O)/C(C)=C/C(C)C(O)C(OC)C(=O)C(C)CC(C)/C=C/C=C/C=C/1C (centres undefined) [euspeclibcmpd645]	2.8 (active)
CN1CCC[C@H]1c1cccnc1 [euspeclibcmpd957]	8.21 (active)
O=c1c(O)c(-c2ccc(O)cc2O)oc2cc(O)cc(O)c12 [euspeclibcmpd1432]	-0.493 (inactive)

Compound	Srxn1-GFP intensity median modified Z-score
CC(=O)Nc1ccc(OC(=O)c2ccccc2O)cc1 [euspeclibcmpd1988]	-0.258 (inactive)
CCOc1ccc2ccccc2c1C(=O)NC1C(=O)N2C1SC(C)(C)C2C(=O)O (centres undefined) [euspeclibcmpd2391]	-0.175 (inactive)
O=C(O)Cc1ccccc1Nc1c(Cl)cccc1Cl [euspeclibcmpd2396]	0.438 (inactive)
NC(CCC(=O)NC(CS)C(=O)NCC(=O)O)C(=O)O (centres undefined) [euspeclibcmpd132]	1.19 (inactive)
NC(CSCSCC(N)C(=O)O)C(=O)O (centres undefined) [euspeclibcmpd1615]	-0.0888 (inactive)
CCCCCCOc1ccccc1C(N)=O [euspeclibcmpd1139]	0.59 (inactive)
O=C(O)c1ccccc1Nc1ccccc1 [euspeclibcmpd1737]	-0.16 (inactive)
CCN(CC)CCCC(C)N=c1cc[nH]c2cc(Cl)ccc12 (centres undefined) [euspeclibcmpd325]	-0.157 (inactive)
Cn1cc(O)[nH]c1=N [euspeclibcmpd1004]	-0.153 (inactive)
CC(C)(O)CC[C@@H](O)[C@](C)(O)[C@@H]1CC[C@@]2(O)C3=C(CC[C@]12C)[C@@]1(C)C[C@H](O)[C@H](O)CC1C(=O)C3 (stereo partly drawn) [euspeclibcmpd1686]	0.91 (inactive)
Cc1cc(C(C)(C)C)c(O)c(C(C)(C)C)c1 [euspeclibcmpd1001]	14.5 (active)
N=c1[nH]c(=O)c2[nH]c(=O)cnc2[nH]1 [euspeclibcmpd1707]	-0.214 (inactive)
O=C(Nc1nc(-c2ccc(F)c(F)c2)cs1)c1cc(F)c(F)cc1[N+](=O)[O-]	0.285 (inactive)
O=C1CC(=O)c2ccccc2C1=O [euspeclibcmpd1562]	9.54 (active)
O=C(Oc1cccc2cccnc12)c1ccccc1 [euspeclibcmpd773]	12.8 (active)
COC1=CC(/C=C/c2ccccc2)OC(=O)C1 (centres undefined) [euspeclibcmpd1481]	-0.206 (inactive)
O=C(O)C1CC([C@H]2CCCCN2)CN2CCCCC12 (some centres undefined) [euspeclibcmpd1560]	0.315 (inactive)
CCCCC(CC)CN1CN(CC(CC)CCCC)CC(C)(N)C1 (centres undefined) [euspeclibcmpd1036]	14.2 (active)
CC(N=C(N=c1cc[nH]cc1)NC#N)C(C)(C)C (centres undefined) [euspeclibcmpd960]	0.333 (inactive)
COC(=O)N=c1[nH]c2ccc([S+]([O-])c3ccccc3)cc2[nH]1 (centres undefined) [euspeclibcmpd738]	-0.824 (inactive)
O=C(O)c1ccccc1OP(=O)(O)O [euspeclibcmpd1073]	-0.579 (inactive)
N=c1[nH]c(N2CCCCC2)cc(N)[n+]1[O-] [euspeclibcmpd792]	-0.234 (inactive)

Compound	Srxn1-GFP intensity median modified Z-score
COc1cc(O)c(C(C)=O)c(O)c1 [euspeclibcmpd1561]	1.48 (inactive)
NS(=O)(=O)c1cc2c(cc1Cl)N=C(CSCc1ccccc1)NS2(=O)=O [euspeclibcmpd35]	-0.327 (inactive)
O=C1CC(c2ccccc2)Oc2ccccc21 (centres undefined) [euspeclibcmpd1376]	3.07 (active)
CON=C(C(=O)NC1C(=O)N2C(C(=O)OCOC(=O)C(C)(C)C)=C(/C=C\c3scnc3C)CSC12)c1csc(=N)[nH]1 (centres undefined) [euspeclibcmpd753]	0.022 (inactive)
CC(=O)OC1CCC23CC1(C)CCC2C(C)(C)CC3OC(C)=O (stereo not drawn) [euspeclibcmpd1983]	0.679 (inactive)
COc1cc(C(=O)NCc2ccc(OCCN(C)C)cc2)cc(OC)c1OC [euspeclibcmpd309]	0.482 (inactive)
Clc1cccc(Cn2cc(-c3cnn(Cc4cccc(Cl)c4)c3)cn2)c1	1.3 (inactive)
O=C1OC(c2ccc(O)cc2)(c2ccc(O)cc2)c2ccccc21 [euspeclibcmpd234]	1.62 (inactive)
Oc1c(C2=CC[C@@H](c3ccc(Cl)cc3)CC2)c(O)c2ccccc2c1O [euspeclibcmpd664]	37.9 (active)
O=C(O)CCCCC1CCSS1 (stereo not drawn) [euspeclibcmpd1157]	0.0225 (inactive)
CCN(CC)CCNC(=O)c1cc(Cl)c(N)cc1OC [euspeclibcmpd197]	86.5 (active)
CC1(C)NC(=O)N(c2ccc([N+](=O)[O-])c(C(F)(F)F)c2)C1=O [euspeclibcmpd654]	0.519 (inactive)
Oc1ccc(OCc2ccccc2)cc1 [euspeclibcmpd515]	1.16 (inactive)
N=C(N)c1ccc(OCCCCCOc2ccc(C(=N)N)cc2)cc1 [euspeclibcmpd1040]	12.5 (active)
COC(=O)C1OC(=O)C2OC23C1(C)CCC1C2(C)CCC(=O)C(C)(C)C2CC(OC(C)=O)C13C (stereo not drawn) [euspeclibcmpd1948]	-0.0565 (inactive)
CC1(C)C2CC[C@]3(C)C(C(=O)C=C4C5C[C@@](C)(C(=O)O)CC[C@]5(C)CC[C@]43C)[C@@]2(C)CC[C@@H]1OC(=O)CCC(=O)O (some centres undefined) [euspeclibcmpd2080]	-0.0685 (inactive)
O=C(O)CCC(=O)Nc1ccc(S(=O)(=O)N=c2[nH]ccs2)cc1 [euspeclibcmpd428]	0.358 (inactive)
Clc1ccc(CCC(Cn2ccnc2)Sc2c(Cl)cccc2Cl)cc1 (centres undefined) [euspeclibcmpd650]	26.7 (active)
O=c1c(O)c(-c2ccccc2)oc2ccccc12 [euspeclibcmpd1679]	1.3 (inactive)
CC(C)N1CCN(c2ccc(OC[C@H]3CO[C@](Cn4cncn4)(c4ccc(Cl)cc4Cl)O3)cc2)CC1 [euspeclibcmpd617]	1.6 (inactive)
